Assay outcomes: PubChem BioAssay, several laboratories
This is a sample that favours compounds with a hit; in the whole collection about 3.3% have one here.
GRIN3A LBD mod – NR3A (human) ligand-binding domain modulation; NR3A LBD differential scanning fluorimetry, Tm shift; 0% = protein alone, 100% = glycine-bound protein; Tm shift relative to glycine control, % at 25 µM; 2.5% of 340,000 active; AID 1259313;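 active = melting temperature shift of at least 10% of the positive control shift, at one fixed dose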
SUMO HTRF inh – SUMOylation inhibition; P63279; HTRF SUMOylation assay, SAE1/SAE2 + UBC9, in vitro; inhibition, % at 35 µM; 0.36% of 290,000 active; AID 2006; in the data active = inhibition above about 50%, passing the limit was not always enough
sPLA2-III inh – Inhibits HGIII-sPLA2 liposome hydrolysis, primary screen; AID 743126; inhibition, % at 12.2 µM; Q9NZ20; 0.56% of 370,000 active; QFRET BODIPY PC-A2 liposome hydrolysis, fluorescence;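 active = inhibition above mean plus 3 SD of compounds lying within the high and low control bounds, cut at about 19% in these data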;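 also: 0% = median of test compound wells and 100% = no enzyme DMSO wells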
Target sequence (Q9NZ20 whole entry, looked up): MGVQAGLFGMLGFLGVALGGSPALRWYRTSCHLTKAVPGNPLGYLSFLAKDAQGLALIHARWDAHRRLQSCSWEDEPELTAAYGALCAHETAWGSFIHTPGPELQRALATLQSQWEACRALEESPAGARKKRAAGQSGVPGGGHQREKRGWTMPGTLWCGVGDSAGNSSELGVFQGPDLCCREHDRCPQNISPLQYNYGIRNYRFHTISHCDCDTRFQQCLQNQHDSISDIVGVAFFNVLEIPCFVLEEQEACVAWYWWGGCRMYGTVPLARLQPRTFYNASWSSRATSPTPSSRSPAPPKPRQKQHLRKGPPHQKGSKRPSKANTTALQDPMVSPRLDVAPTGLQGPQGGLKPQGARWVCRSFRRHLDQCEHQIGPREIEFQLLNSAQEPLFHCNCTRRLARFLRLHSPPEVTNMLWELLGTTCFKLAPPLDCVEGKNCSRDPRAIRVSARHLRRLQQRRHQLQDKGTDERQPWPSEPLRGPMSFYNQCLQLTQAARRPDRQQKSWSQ
UBC13 polyUb – human UBC13 polyubiquitination inhibition; inhibition, % at 20 µM; 0.47% of 330,000 active; P61088; UBC13 polyubiquitin chain formation, TR-FRET; in the data active = inhibition above about 45%, passing the limit was not always enough
Target sequence (P61088 whole entry, looked up): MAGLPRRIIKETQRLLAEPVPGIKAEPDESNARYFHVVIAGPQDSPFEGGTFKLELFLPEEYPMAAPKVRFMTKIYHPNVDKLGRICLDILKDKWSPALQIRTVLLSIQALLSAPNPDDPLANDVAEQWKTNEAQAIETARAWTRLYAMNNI
The depositor's hits bear a star; . = no result shown; ! = not confirmed by another sample.

SMILES | GRIN3A LBD mod | SUMO HTRF inh | sPLA2-III inh | UBC13 polyUb
c1ccc(-n2c(SCc3cccc4ccccc34)nnc2-c2ccncc2)cc1 | . | . | -5.1 | .
O=C1c2cccc3cccc(c23)C(=O)N1/N=C/c1ccc(O)cc1O | 25.1* | 6.5 | 4.0 | -16.8
Cc1cc(C)cc(C(=O)Nc2ccc(NC(=O)c3cccs3)cc2)c1 | 26.9* | 12.5 | -0.1 | 2.6
CN(C)CCCC(C)(O)C(Cc1ccccc1)c1ccccc1 (configuration not stated) | 14.0* | 16.7 | -4.7 | 8.2
CNC(=O)Cn1ncc2c(C)n(Cc3ccc(C)cc3)c(C)c2c1=O | 0.8 | 3.0 | 3.5 | 1.1
Cc1[nH]c2ccccc2c1/C=N/NC(=O)c1cccc([N+](=O)[O-])c1 | -3.0 | 17.9 | 0.9 | -11.2
O=C1c2ccc3c4c(ccc(c24)C(=O)N1NC(=O)C(F)(F)F)CC3 | 0.8 | 12.1 | 4.2 | -17.8
Cc1ccc(NC(=S)NCCc2c[nH]c3ccccc23)cc1 | 23.1* | -10.5 | -17.1 | 16.2
CCCCNC(=O)C[C@H]1C[C@@]2(C(=O)OC)C(=C[C@H](C3CCCC3)O[C@@H]2C)N(Cc2ccc(Cl)cc2Cl)C1=O | . | . | 6.3 | .
CN(C)c1ccc(NC(=S)OC2CCC23CCC(c2ccccc2)CC3)cc1 (configuration not stated) | . | . | 4.5 | .
COc1ccc(C2C(C(=O)Nc3ccccc3)=C(C)N=C3SCC(=O)N32)cc1 (configuration not stated) | 1.4 | 1.0 | -15.4 | 3.2
O=C(COCc1ccccc1)N[C@@H]1c2ccccc2CC[C@@H]1OCc1ccccc1 | 16.8* | . | -4.7 | .
CCOc1ccc2nc(SCC(=O)NCc3ccc(S(N)(=O)=O)cc3)sc2c1 | 0.9 | -4.3 | -5.3 | -0.2
O=C1C=C(N2CCN(c3ccccn3)CC2)C(=O)c2c(O)ccc(O)c21 | 0.3 | . | -7.5 | .
COC(=O)[C@]12C[C@H](CC(=O)N3CCCCC3)C(=O)N(Cc3ccco3)C1=C[C@H](C(C)(C)C)O[C@@H]2C | . | . | -6.8 | .
Cc1ccc(C(=O)Nc2ccc(S(=O)(=O)N3CCCC3)cc2)s1 | 23.6* | -9.8 | -12.2 | 9.7
O=C(Nc1ccc(N2CCOCC2)c(Cl)c1)c1cccc(F)c1 | 12.2* | -11.8 | 0.3 | 3.8
CCCC[C@H]1C2CC(OC(=O)Nc3ccccc3C)C(C2)[C@H]2CCCCN21 (some centres not stated) | . | . | 18.7 | .
CCN(CC)CCOc1ncnc2c1oc1ccccc12 | -0.1 | -23.5 | 3.2 | -11.3
O=C(COc1ccc2ccccc2c1Br)Nc1ccncc1 | 13.6* | -14.4 | -17.0 | 7.0
CCc1ccccc1NC1c2ccccc2C(=O)N1c1cc(C)ccn1 (configuration not stated) | 16.6* | -14.4 | 1.2 | -2.9
Clc1ccc(OCCOc2ccc(Br)nc2Br)c(Cl)c1 | . | . | -1.5 | .
CCOC(=O)N1CCN(CCC(=O)Nc2ccc(C)c(Br)c2)CC1 | -1.8 | 24.0 | -12.2 | 4.6
CCn1c(CNC(=O)c2ccc3c(c2)OCO3)nnc1SCC(=O)Nc1cc(C)ccc1OC | 10.2* | -1.0 | -8.2 | -3.6
Cc1c(C(=O)Nc2ccccc2)sc2nc(-c3ccccc3)cn12 | 25.9* | -11.1 | -21.2 | 0.0
SMILES | GRIN3A LBD mod | SUMO HTRF inh | sPLA2-III inh | UBC13 polyUb
O=C(CC1=NC2(CCCC2)Cc2ccccc21)N1CCOCC1 | 0.5 | -1.0 | 6.1 | 1.4
CC(C)(C)c1ccc(S(=O)(=O)N2CCC(C(=O)N3CCN(C4CCCCC4)CC3)CC2)cc1 | . | . | -6.1 | .
O=C(Nc1ccc(C(=O)NN2C(=O)c3ccccc3C2=O)cc1)c1ccccc1 | 23.6* | -3.1 | -4.7 | 7.2
Cc1ccc(NC(=S)NCCC2=CCCCC2)cc1 | -7.4 | -0.9 | 18.3 | 2.6
CCN(CC)CCNC(=O)c1ccc(Cl)c(S(=O)(=O)Nc2ccc(Cl)cc2)c1 | 21.5*! | -15.2 | -8.6 | 1.3
CCN(C(=O)[C@H]1CC(=O)O[C@@H]1c1ccccc1)c1ccccc1 | . | . | 1.9 | .
COc1ccccc1Cc1noc(COc2cccc(C)c2C)n1 | 22.5* | -12.7 | -4.5 | -16.4
Cc1cc(C)cc(NC(=O)C2(C(=O)C3CC3)CC(c3ccccc3C(F)(F)F)=NO2)c1 (configuration not stated) | . | . | -2.4 | .
C/C(C=Nn1c(-c2ccc(F)cc2)n[nH]c1=S)=C/c1ccco1 | . | . | 10.0 | .
O=C(Nc1cccc(C2OCCCO2)c1)c1cccs1 | 21.3* | -7.2 | 7.0 | 1.5
Cc1snc(S(=O)(=O)/C(C#N)=N/Nc2ccc(C(F)(F)F)cc2)c1C#N | 24.0* | 18.8 | -61.9 | -17.4
COC(=O)c1sc(NC(=S)NC(=O)c2ccccc2Cl)nc1C | -5.2 | 6.0 | 7.4 | 6.4
Cc1cc(-n2c(SCC(=O)Nc3ccc(Br)cc3)nc3n[nH]c(C)c3c2=N)ccc1Cl | 19.8* | -4.3 | -0.5 | 12.3
O=C(Nc1cccc(NC(=O)c2cccs2)c1)c1ccc(F)cc1 | 0.1 | -1.9 | -4.0 | 6.2
CCOC(=O)c1cc(-c2ccccc2)nn1CC1CC(c2ccc(OC)cc2)=NO1 (configuration not stated) | 12.9* | . | -6.9 | -1.0
Cc1[nH][nH]c(=O)c1C(c1ccc(-c2cccc(Cl)c2)o1)c1c(C)[nH][nH]c1=O | -0.2 | 88.3 | . | -15.1
CCN1C(=O)C(CC(=O)Nc2ccc(F)cc2)N(Cc2cccs2)C1=S (configuration not stated) | 12.6* | 2.6 | -33.7 | 6.2
Cc1ccc(-n2c(SCC(=O)Nc3ccc4c(c3)OCCO4)nnc2-c2cccnc2)cc1 | . | . | -4.7 | .
C=CCN(C)CC#Cc1ccc(F)cc1 | . | . | 13.4 | .
N#C/C(=C/c1ccc(-c2ccc(S(N)(=O)=O)cc2)o1)C(=O)Nc1ccccc1 | 22.9* | 19.0 | -10.4 | -11.2
COc1ccc(NC(=O)COC(=O)C2CCC2)cc1Cl | 17.9* | 16.2 | 8.0 | 4.0
Cc1ccc(NC(=O)c2cccc(C(=O)Nc3ccc(C)cc3C(=O)O)c2)c(C(=O)O)c1 | 24.6* | 3.4 | -10.3 | -10.2
O=C(O)COc1ccccc1/C=N/NC(=O)/C(=C\c1ccc2c(c1)OCO2)NC(=O)c1ccccc1 | 190.5* | 9.7 | -1.1 | -10.3
C=CCn1c(SCC(=O)NC2CCCC2)nc2sc(C)cc2c1=O | 20.8* | . | 4.1 | -10.8
C[C@H]1[C@@H](NC(=O)c2ccc(O)cc2)CC[C@@]23CCCN2C(=O)CCC[C@@H]13 | . | . | 2.2 | .
SMILES | GRIN3A LBD mod | SUMO HTRF inh | sPLA2-III inh | UBC13 polyUb
CCCCNC(=O)C1(C(=O)c2ccc(OC)cc2)CC(C(=O)OCC)=NO1 (configuration not stated) | . | . | -0.5 | .
Clc1cc(Cl)cc(CNC2CCC23CCC(c2ccccc2)CC3)c1 (configuration not stated) | . | . | 5.2 | .
C=CCn1c(SCC(=O)c2ccc(F)cc2)nnc1-c1ccc(F)cc1 | . | . | -30.0 | .
O=C(Nc1cccc(C(F)(F)F)c1)C1(c2ccccc2)CC1 | 11.9* | -4.6 | 5.2 | -0.6
Cc1ccccc1Cn1cc(COC(=O)N2CCOCC2)nn1 | . | . | 7.2 | .
Cn1c(Nc2ccccc2)nc2ccccc21 | 12.0* | 3.5 | 6.2 | -0.1
